DAX1 inh-1: DAX1 (NR0B1) inhibitors, primary screen, cell-based, HEK293, Gal4-DAX1, luciferase luminescence | Nuclear receptor subfamily 0 group B member 1 (Homo sapiens), P51843 | HEK293 Gal4-DAX1 luciferase reporter | inhibition, % at 6.75 µM | actives 0.99% (n = 340,000) | AID 504766, 2011;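 active means inhibition above the mean over all tested compounds plus 3 SD, cut at about 4.2% in these data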;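 further: 0% = DAX1-transfected cells with DMSO and 100% = empty-vector control cells with DMSO; inhibition shows as a rise in luminescence from relieved DAX1 repression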
Target sequence (P51843 207-470 limits assumed): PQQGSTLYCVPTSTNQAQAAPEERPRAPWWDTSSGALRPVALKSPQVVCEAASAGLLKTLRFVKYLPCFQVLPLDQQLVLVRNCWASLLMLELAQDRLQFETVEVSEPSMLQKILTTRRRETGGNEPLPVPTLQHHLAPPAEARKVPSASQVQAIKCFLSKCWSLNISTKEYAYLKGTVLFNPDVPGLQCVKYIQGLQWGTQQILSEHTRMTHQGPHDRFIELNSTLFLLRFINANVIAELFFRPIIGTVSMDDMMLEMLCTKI
hcDAF12 agonist: H. contortus DAF-12 nuclear receptor activators, primary screen, cell-based, luminescence, HEK293, lit1-tk-luc reporter; HEK293 hcDAF-12 lit1-tk-luc reporter; 0% DMSO, 100% Δ7-dafachronic acid; activation, % at 6.8 µM; actives 1.4% (n = 370,000); AID 652067, 2013;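 active means activation above the mean of all tested compounds plus 3 SD, cut at about 5.5% in these data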;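 further: 100% = response to 3 µM Δ7-dafachronic acid high control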
ssDAF12 agonist: S. stercoralis DAF-12 nuclear receptor activators, primary screen, cell-based, luminescence, HEK293, GRIP1 co-expression, lit1-tk-luc; Nuclear hormone receptor DAF-12 (Strongyloides stercoralis); HEK293 ssDAF-12/GRIP1 lit1-tk-luc reporter; % of 3 µM dafachronic acid response; activation, % at 6.8 µM; actives 1% (n = 370,000);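 active means activation above the mean over all tested compounds plus 3 SD, cut at about 0.9% in these data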;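 further: 0% = DMSO-only wells and 100% = 3 µM delta7-dafachronic acid wells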
DAX1 inh-2: DAX1 (NR0B1) inhibitors on StAR promoter, primary screen, cell-based, luminescence, SF-1 (NR5A1), full-length DAX-1. HEK293T StAR-luciferase reporter, SF-1/DAX-1 repression relief. inhibition, % at 6.8 µM. actives 1.1% (n = 370,000);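 active means inhibition above the mean over all tested compounds plus 3 SD, cut at about 3.6% in these data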;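 further: 0% = DAX-1 cells with DMSO and 100% = cells lacking DAX-1 with DMSO; higher inhibition means more luminescence from relief of DAX-1 repression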
hgDAF-12 ag: H. glycines DAF-12 receptor agonists, primary screen, cell-based, luminescence, HEK293, GAL4 fusion, UAS-luciferase. Nuclear hormone receptor DAF-12 (Heterodera glycines), GAL4 fusion. HEK293 GAL4-hgDAF12 UAS-luciferase reporter, agonist luminescence; normalized to butyrate control. activation, % at 6.8 µM. actives 1.8% (n = 370,000). AID 687014, 2013;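 active means activation above a cutoff set at the mean of all screened compounds plus 3 SD, cut at about 10% in these data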;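 further: 0% = DMSO wells and 100% = sodium butyrate wells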
An asterisk follows results filed as active; / = not tested or not shown. Only some compounds are listed: those with a hit (about 4.1% of all), similar ones and a draw of the others.

SMILES	DAX1 inh-1	hcDAF12 agonist	ssDAF12 agonist	DAX1 inh-2	hgDAF-12 ag
CSc1nc(/C=C2\C=Nc3ccccc32)c(O)n1C	1	6.4*	0.9*	0	8
O=C(N[C@H](C(=O)N1CCC[C@H]1C(=O)NC1CCCC1)C1CCCCC1)c1ccc(Cl)cc1Cl	/	1	-2	0	-5
COc1ccc(/C=C/C(=O)N(C)C2CCCCC2)cc1Br	3	-1	-1	0	6
C#CCNC(=O)C[C@H]1C[C@@]2(C(=O)OC)C(=C[C@H](C(C)C)O[C@@H]2C2CC2)N(CCc2ccc(OC)c(OC)c2)C1=O	/	-2	-1	-1	-3
COc1cccc(-n2ccnc2SCC(=O)N2CCc3ccccc32)c1	0	0	-2	-1	-2
Cc1noc(C)c1COc1ccccc1C(=O)NCCc1ccc(Cl)cc1	0	-1	-1	1	0
O=C1/C(=C/c2cccnc2)CCc2c1[nH]c1ccccc21	0	1	-1	3	13*
O=S1(=O)N[C@@H](Cc2ccccc2)COc2cc(N3CCC[C@H]3CO)ccc21	/	-2	-2	0	-1
CC(C)C(=O)O/N=C1\CCS(=O)(=O)c2sccc21	6.2*	1	-1	0	2
COc1ccc(C(=O)Nc2nc3ccc(S(C)(=O)=O)cc3s2)cc1OC	1	-2	-2	-1	-2
CCOc1ccc2nc(N/C(N)=N/C(=S)Nc3ccc(C)c(C)c3)nc(C)c2c1	-1	-1	-1	0	2
CCCNC(=O)c1ccc2c(c1)S(=O)(=O)c1ccccc1C2=O	0	-1	-1	0	-1
COC(=O)C(C)N1C(=O)S/C(=C/c2cc(C)n(C(C)C)c2C)C1=O (stereo unspecified)	0	2	-1	2	12*
CCOC(=O)CC[C@@H]1CC[C@]2(CCCN(S(=O)(=O)C3CCCCC3)C2)O1	/	-1	-1	0	-2
COc1ccc(/C(N)=N/OC(=O)c2ccc3c(c2)OCO3)cc1	1	6.0*	-1	0	6
COc1ccccc1NC(=O)c1cnc(SC)nc1	1	-1	0	0	4
COC(=O)c1cc(-c2cccc(C(C)C)c2)c(=O)n2c1CCC2	/	-1	-1	-2	-5
CCOC(=O)c1c(C)[nH]c(C(=O)OCC(=O)NC2(C#N)CCCCC2)c1C	-1	-2	0	-1	1
Cn1c(=O)cc(OCCCC(=O)Nc2cc(-c3ccncc3)ccn2)c2ccccc21	/	-7	-3	/	-10
CCN(CCn1cccn1)C(=O)CCc1nnc(CCCc2ccccc2)o1	1	2	1.0*	1	13*
CC(/C=C/c1ccccc1F)=N\NC(=O)c1cccc(F)c1	2	0	-1	3	12*
COc1ccc(OC)c(C(O)c2ncc(-c3ccc(C(F)(F)F)cc3)[nH]2)c1 (stereo unspecified)	/	0	-1	0	-1
COc1ccc(-c2noc(-c3ccc(Br)o3)n2)cc1	2	1	-1	1	9
COc1ccc(-c2nc(-c3ccc(C(=O)O)cc3)no2)cc1	0	6.9*	0	3.9*	12*
CCc1nonc1NC(=O)c1oc2ccc(F)cc2c1C	0	1	-1	1	5
SMILES	DAX1 inh-1	hcDAF12 agonist	ssDAF12 agonist	DAX1 inh-2	hgDAF-12 ag
O=S(=O)(Cc1nc2ccccc2s1)c1ccccc1	1	4	0	3	11*
Cc1ccc(NC(=O)c2ccc(OCC3CCCO3)cc2)cc1 (stereo unspecified)	3	4	0	3	12*
CCCCn1nnnc1C(c1cc2ccccc2o1)N1CCN(CC(=O)N2CCCC2)CC1 (stereo unspecified)	/	1	-2	0	-2
Cc1ccc(OCCC(=O)NNC(=O)c2cc(C)oc2C)cc1	4.4*	2	-1	0	2
O=C(N/N=C/c1cccnc1)c1cc(Br)ccc1O	0	2	-1	1	12*
CCOC(=O)c1ccc(NC(=O)CSc2nnc(-c3cccc(C)c3)n2C)cc1	/	-5	-2	-2	0
Cc1cc(N/C=C\c2nnnn2-c2ccccc2)no1	1	1	0	-1	6
COc1ccc(C(=O)CN2C(=O)c3ccccc3C2=O)cc1	/	0	1.5*	0	2
CC12CC3(C)CC(C)(C1)CC(C(=O)NCc1cccnc1)(C2)C3	1	0	-1	0	-2
COc1ccc(C(=O)/C=C/c2ccccc2)c(O)c1	1	1	-1	1	8
COc1ccc(C(=O)Nc2ccccc2C(=O)Nc2cc(C)ccn2)cc1	1	3	-2	1	5
CC1(C)CC2CC(C)(CN2C(=O)c2ccc([N+](=O)[O-])cc2[N+](=O)[O-])C1 (stereo unspecified)	6.7*	-1	-1	0	0
CCCc1c(C(=O)NNc2ccccc2OC)cnn1-c1ccccc1	0	-1	-1	0	2
CCCCNC(=O)CN1C(=O)NC2(CCOc3ccccc32)C1=O (stereo unspecified)	0	-1	-1	0	0
CCc1cccc(Nc2cc(C)nc3nc(C)nn23)c1	4.3*	-2	-1	-1	3
CCOc1cccc(C(=O)NC(=S)Nc2ccc3c(c2)OCCO3)c1	1	2	-1	0	8
O=C1c2ccccc2NC(c2ccccn2)N1c1ccc(Cl)cc1 (stereo unspecified)	2	6.2*	-1	0	8
CCOc1cc(/C=N/N=C2/NC(=O)C(CC(=O)O)S2)ccc1OCc1ccc(Cl)cc1Cl (stereo unspecified)	0	/	/	/	/
CCn1cc(Br)c(C(=O)Nc2nccs2)n1	0	6.0*	0	0	11*
CCCCCCCCN1C(=O)[C@@H](CC(=O)NCC23CC4CC(CC(C4)C2)C3)C[C@@]2(C(=O)OC)C1=C[C@H](C1CCCC1)O[C@@H]2C	/	1	-1	0	-1

Source: PubChem BioAssay (The Scripps Research Institute Molecular Screening Center)
